High-throughput results from PubChem.
In the library only some 3.7% were active in any assay of this set; here they are far more common.
FadD28 FP inh: inhibitors of FadD28 bisubstrate probe binding, primary screen, biochemical, fluorescence polarization, single point. inhibition, % at 12.5 µM. 360,000 tested, 0.22% active. AID 588549, 2011; in the data active = inhibition above about 8.5%, passing the limit was not always enough
Mtb betalactam: beta-lactam sensitization of Mtb H37Rv, H37Rv; M. tuberculosis H37Rv growth with meropenem, percent inhibition; inhibition, % at 25 µM; 330,000 tested, 0.27% active; AID 434955, 2010; call rule not given here;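 note: growth measured after seven days incubation then overnight dye step; 0% = bacteria only wells and 100% = bacteria with antibiotic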
GDH-TPI inh: GDH-TPI coupling enzyme inhibitors, primary screen, artefact control for M. tuberculosis FBA inhibitor project, biochemical, absorbance, full deck. inhibition, % at 4.8 µM. 360,000 tested, 1.2% active. AID 588335, 2011. GDH-TPI coupled enzyme counterscreen, NADH absorbance; in the data active = inhibition above about 30%;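 note: 0% = DMSO wells and 100% = wells lacking the enzyme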
Mtb FBA inh: Mtb FBA enzyme inhibitors, primary screen, biochemical, fluorescence, strain H37Rv | 360,000 tested, 2.3% active | inhibition, % at 1 µM | Fructose-bisphosphate aldolase (Mycobacterium tuberculosis (strain ATCC 25618 / H37Rv)), … | purified M. tuberculosis FBA, fluorescence read-out; in the data active = inhibition above about 27%;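 note: 0% = vehicle and 100% = reference inhibitor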
Target sequence (P9WQA3 whole entry, looked up): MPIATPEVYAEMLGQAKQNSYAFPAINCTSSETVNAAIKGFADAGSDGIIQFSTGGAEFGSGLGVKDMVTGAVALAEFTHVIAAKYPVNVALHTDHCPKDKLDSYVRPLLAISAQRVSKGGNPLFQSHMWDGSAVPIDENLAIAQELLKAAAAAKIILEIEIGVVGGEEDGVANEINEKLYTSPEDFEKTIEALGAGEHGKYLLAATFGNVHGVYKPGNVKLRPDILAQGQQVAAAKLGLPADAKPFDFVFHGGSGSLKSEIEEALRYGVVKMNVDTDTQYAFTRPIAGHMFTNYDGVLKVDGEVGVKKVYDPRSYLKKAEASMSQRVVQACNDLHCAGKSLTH
Rv3671c protease: Rv3671c serine protease inhibitors, primary screen, biochemical, fluorescence polarization, M. tuberculosis H37Rv. P9WHR9. inhibition, % at 5.96 µM. 320,000 tested, 0.048% active. AID 2606, 2010; in the data active = inhibition above about 38%;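 note: extracellular domain of Rv3671c used as enzyme; 0% = enzyme with DMSO and 100% = no enzyme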
Mtb UGM inh: M. tuberculosis UGM enzyme inhibitors, primary screen, biochemical, fluorescence polarization, single point. purified UGM, fluorescence polarization probe displacement. UDP-galactopyranose mutase (Mycobacterium tuberculosis (strain ATCC 25618 / H37Rv)), …. inhibition, % at 10 µM. AID 504406, 2011. 320,000 tested, 0.06% active; in the data active = inhibition above about 10%, passing the limit was not always enough
* hit, by the source's call.

How did O=C(COC(=O)c1cc(Cl)ccc1Cl)NC1CCCC1 do in these assays?
FadD28 FP inh: -1; Mtb betalactam: 94; GDH-TPI inh: 3; Mtb FBA inh: 4; Rv3671c protease: 1; Mtb UGM inh: -1

Results for Cc1ccc(CNC(=O)CN(c2ccc(Cl)cc2)S(C)(=O)=O)cc1 ?
FadD28 FP inh: 0; Mtb betalactam: 0; GDH-TPI inh: 12; Mtb FBA inh: -1; Rv3671c protease: 2; Mtb UGM inh: 0

How did CC1(C)CC(=O)C=C(/C=C/c2ccccc2)C1 do in these assays?
FadD28 FP inh: -1; Mtb betalactam: -2; GDH-TPI inh: 49*; Mtb FBA inh: 4; Rv3671c protease: 3; Mtb UGM inh: -1

How did NC1=NN=C(N2N=C(c3ccccc3)CC2(O)C(F)(F)F)n2ncnc2C1 (stereo not drawn) do in these assays?
FadD28 FP inh: 0; Mtb betalactam: -2; GDH-TPI inh: 11; Mtb FBA inh: 17; Rv3671c protease: -4; Mtb UGM inh: -1

How did O=C(NCc1ccccn1)c1ccc2nc(C3CCCCC3)oc2c1 do in these assays?
FadD28 FP inh: -1; Mtb betalactam: 54; GDH-TPI inh: 5; Mtb FBA inh: 2; Rv3671c protease: -9; Mtb UGM inh: 0

How did O=C(Nc1cccc(-c2cn3cccnc3n2)c1)c1ccc2c(c1)OCO2 do in these assays?
FadD28 FP inh: -5; Mtb betalactam: 19; GDH-TPI inh: 17; Mtb FBA inh: 134*; Rv3671c protease: -8; Mtb UGM inh: -1

How did CNC(=S)N/N=C/c1ccc(-c2cccc(C(=O)O)c2)o1 do in these assays?
FadD28 FP inh: -2; Mtb betalactam: -10; GDH-TPI inh: 85*; Mtb FBA inh: 7; Rv3671c protease: 8; Mtb UGM inh: 2

How did O=C1CC(c2ccc(O)c(O)c2)Oc2cc(O)cc(O)c21 (stereo not drawn) do in these assays?
FadD28 FP inh: -5; Mtb betalactam: -6; GDH-TPI inh: 31*; Mtb FBA inh: 6; Rv3671c protease: -10; Mtb UGM inh: 1

What do the screens show for `COC(=O)C1(C)CCCC2(C)C3CCC(C(C)C)C(CO)C3C(CO)CC12` (stereo not drawn)?
FadD28 FP inh: -2; GDH-TPI inh: 18; Mtb FBA inh: -1

What do the screens show for `Cn1c(=O)c2c(ncn2Cc2ccc(Cl)cc2)n(C)c1=O`?
FadD28 FP inh: 16*; Mtb betalactam: -1; GDH-TPI inh: -1; Mtb FBA inh: -1; Rv3671c protease: -3; Mtb UGM inh: 0

How did Cc1cccc(NC(=O)/C(=C\c2cccs2)NC(=O)c2ccccc2)c1 do in these assays?
FadD28 FP inh: -2; Mtb betalactam: -4; GDH-TPI inh: 34*; Mtb FBA inh: -1; Rv3671c protease: -4; Mtb UGM inh: 0

Results for C/C(=N\NC(=O)c1c[nH]c2ccccc12)c1ccc(C)o1 ?
FadD28 FP inh: -1; Mtb betalactam: 9; GDH-TPI inh: 33*; Mtb FBA inh: -2; Rv3671c protease: 0; Mtb UGM inh: 3

What do the screens show for `CC(OC(=O)/C=C/c1ccco1)C(=O)NC1CCCCC1` (stereo not drawn)?
FadD28 FP inh: 0; GDH-TPI inh: 17; Mtb FBA inh: -2

How did CCc1ccc(-c2cc(C(=O)NCCCn3ccnc3)c3ccccc3n2)s1 do in these assays?
Mtb betalactam: 85; Rv3671c protease: -6; Mtb UGM inh: -1

What do the screens show for `Cc1ccc2c(=O)n3c(nc2c1)C(Cc1ccc(O)cc1)NC(=O)c1cccnc1-3` (stereo not drawn)?
FadD28 FP inh: -4; GDH-TPI inh: -6; Mtb FBA inh: -3

Results for CCOC(=O)CCc1c(C)c2ccc(OCc3nn[nH]n3)cc2oc1=O ?
FadD28 FP inh: -2; Mtb betalactam: 2; GDH-TPI inh: -2; Mtb FBA inh: active; Rv3671c protease: -1; Mtb UGM inh: -1

Results for CC(C)(C)c1ccc(S(=O)(=O)NC(=O)C2(C)CCN2C(=O)C2CCCCC2)cc1 (stereo not drawn) ?
FadD28 FP inh: -1; GDH-TPI inh: 5; Mtb FBA inh: 5

What do the screens show for `O=C(/C=C/C=C/c1ccc2c(c1)OCO2)N1CCCCC1`?
FadD28 FP inh: -3; Mtb betalactam: 1; GDH-TPI inh: 41*; Mtb FBA inh: 2; Rv3671c protease: 1; Mtb UGM inh: 6

What do the screens show for `CCN1C(=O)[C@H]2[C@@H](c3ccc(-c4ccc(Cl)c(Cl)c4)c(OC)c3)N[C@@](Cc3ccccc3)(C(=O)OC)[C@H]2C1=O`?
FadD28 FP inh: -1; Mtb betalactam: -14; GDH-TPI inh: 9; Mtb FBA inh: -1; Rv3671c protease: 3; Mtb UGM inh: 0

Results for Cn1cncc1C#Cc1ccc2c(=O)c3ccccc3oc2c1 ?
FadD28 FP inh: -2; Mtb betalactam: 3; GDH-TPI inh: 41*; Mtb FBA inh: 3; Rv3671c protease: -11; Mtb UGM inh: -1

Results for CCOC(=O)c1ccc(-c2ccc(CO)o2)cc1 ?
FadD28 FP inh: 0; Mtb betalactam: -5; GDH-TPI inh: 19; Mtb FBA inh: active; Rv3671c protease: -4; Mtb UGM inh: -2

Results for CNC(=O)/C(C#N)=C/c1ccc(OCCOc2ccccc2)cc1 ?
FadD28 FP inh: -1; Mtb betalactam: 58; GDH-TPI inh: 40*; Mtb FBA inh: 0; Mtb UGM inh: 0

What do the screens show for `Nc1nc(SCC(=O)N2N=C3/C(=C\c4ccco4)CCCC3C2c2ccco2)n[nH]1` (stereo not drawn)?
FadD28 FP inh: -2; GDH-TPI inh: 33*; Mtb FBA inh: -1

How did CN1CCN(c2ccc(Cl)cc2NC(=O)c2nn(-c3ccccc3)c(=O)c3ccccc23)CC1 do in these assays?
FadD28 FP inh: -2; GDH-TPI inh: 3; Mtb FBA inh: -1

How did COC(=O)c1ccc2nc(C3CCCCC3)c(Cc3ccc(C)cc3)n2c1 do in these assays?
FadD28 FP inh: -3; Mtb FBA inh: 1

What do the screens show for `CCCn1c(-c2ccc(OC)cc2)nc2ccccc21`?
FadD28 FP inh: -9; Mtb betalactam: inconclusive; GDH-TPI inh: 4; Mtb FBA inh: 9; Rv3671c protease: -3; Mtb UGM inh: 0

Results for Cc1ccsc1/C=N/NC(=O)c1ccco1 ?
FadD28 FP inh: -1; Mtb betalactam: -1; GDH-TPI inh: 33*; Mtb FBA inh: -1; Rv3671c protease: -8; Mtb UGM inh: 0

What do the screens show for `O=C(Nc1ccc2nc(-c3ccc(Br)o3)[nH]c2c1)c1ccco1`?
FadD28 FP inh: -5; Mtb betalactam: -8; GDH-TPI inh: 40*; Mtb FBA inh: 1; Rv3671c protease: -3; Mtb UGM inh: 2

Results for CC1CCCC(C)N1CCCNC(=O)c1cc2c(s1)-c1ccccc1OC2 (stereo not drawn) ?
FadD28 FP inh: -8; Mtb betalactam: 6; GDH-TPI inh: 25; Mtb FBA inh: active; Rv3671c protease: -3; Mtb UGM inh: -2

Results for N#Cc1ccc(-c2cccc3nccn23)cc1 ?
FadD28 FP inh: -3; GDH-TPI inh: 4; Mtb FBA inh: 178*
